SARS PLpro yeast: inhibitors of SARS-CoV papain-like protease in yeast; 330,000 compounds, 0.19% hits; Potency, µM (series often up to 32.9 µM), without a hit: at the highest dose activity, positive = growth rescue, most hits filed as activators; S. cerevisiae expressing SARS-CoV PLpro, growth rescue; AID 485353; further: potency means the concentration at half of the fitted maximal effect; 0% is about no effect; nearly all actives have a fitted effect of over 55% in size
NS1 function inh: blocks influenza NS1 protein function | Potency, µM (titrated, usually from 46.1 µM), for the others: at the highest dose activity, positive = more growth | 270,000 compounds, 0.4% hits; further: potency means the concentration at half of the fitted maximal effect; actives are rising curves; nearly all actives have a fitted effect of over 50% in size
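Recovery from NS1-induced slow growth read by OD600 in budding yeast switched to galactose assay medium (pH 6.0, -URA) at 1:100 dilution. Compound 23 nl per well; the matching strain lacking NS1 serves as control.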
CHX counter: counter-screen hit for Shiga toxin inhibitors, cycloheximide; max response, %; AID 2314; cell reporter, cycloheximide protein synthesis inhibition counterscreen; 300,000 compounds, 12% hits; in the data active means max response mostly above about 13%, no sharp cut-off; inactive means mostly below about 14%; further: read at 38.3 µM for the half of the compounds with a filed dose; 0% is about no effect
Shiga inhibitor: inhibitors of Shiga toxin in Vero cells. AID 2315. Vero cells, Shiga toxin protein synthesis inhibition reporter. 290,000 compounds, 9.2% hits. inhibition, % at 38.7 µM; in the data active means inhibition mostly above about 28%, no sharp cut-off; inactive means mostly below about 43%; further: 0% is about no effect
Numbers without * were called inactive; ? = inconclusive; / = no result shown; + = active, no number. A selection: hits, their analogues and other compounds. The true share with any hit is near 12%. Unless noted, the call rests on the fitted dose curve.

SMILES	SARS PLpro yeast	NS1 function inh	CHX counter	Shiga inhibitor
O=C1OCCN/C1=C\C(=O)c1ccccc1	1.1%	2.8%	-1.1	-3.0
O=c1c(-c2ccc(F)cc2)coc2cc(O)ccc12	-14.3%	-83.3%	31.7*	113.6*
CN(CCc1ccccn1)C(=O)CCC1CCCN(C(=O)c2n[nH]c3c2CCCC3)C1 (centres undefined)	0.0%	-1.2%	7.7	10.1
Cc1ccc(C2=C(Cl)C(=O)C(c3ccc(C)cc3)=C(Cl)C2=O)cc1	/	-7.9%	/	/
CCOc1ccccc1Oc1coc2cc(O)ccc2c1=O	-22.0%	-8.1%	-1.5	3.3
CN(CC(=O)Nc1cccc(C(F)(F)F)c1)Cc1ccccc1	0.1%	-0.5%	4.0	14.4
CCOC(=O)C1CCCN(C(=O)CCCn2nnnc2CN2CCC(C)CC2)C1 (centres undefined)	-5.2%	-11.9%	-1.8	-7.7
Cc1cccc(-c2cc(C(=O)N3CCCc4ccccc43)c3ccccc3n2)c1	-21.5%	14.6%	22.3*	7.3
Cc1[nH]c2ccccc2c1/C=N/Nc1nc(Nc2ccc(F)cc2)nc(N2CCOCC2)n1	-8.7%	11.8%	9.6	1.7
Nc1nc(-c2cccc([N+](=O)[O-])c2)cc(-c2cc(-c3cccc([N+](=O)[O-])c3)nc(N)n2)n1	/	-0.5%	/	/
CCC(=O)Nc1nnc(/C=C/c2ccc(OC)cc2)s1	-1.6%	-6.8%	32.0*	55.1*
CCCN(C(=O)c1cccs1)c1nnc(-c2ccncc2)s1	-4.2%	-15.2%	22.2*	56.8*
CCOc1ccc(Br)cc1C(=O)N/N=C/c1cccc(C)n1	-0.2%	1.3%	1.3	23.8
COc1ccc(C(=O)c2cn(CC(=O)Nc3cc(OC)cc(OC)c3)c3ccc(OC)cc3c2=O)cc1	-3.5%	/	/	/
C=CCS(=O)(=O)c1nc2ccccc2s1	-45.0%	-9.0%	44.2*	20.5
COCCCNC(=O)c1ccc2c(c1)OCO2	5.9%	4.7%	22.9*	+
O=C(CCCOc1ccccc1)Nc1nc2ccccc2[nH]1	3.2%	/	33.8*	68.4*
N/C(=N\OC(=O)COc1ccc2ccccc2c1Br)c1cccnc1	-1.2%	0.6%	15.6*	102.9*
c1ccc(Oc2cc(-n3cncn3)ncn2)cc1	-22.5%	1.1%	14.6	38.9*
Cc1nnc(NC(=O)c2cc3ccccc3o2)s1	-7.3%	-59.6%	25.0*	67.3*
Cc1ccc(NC(=O)C2CC(=O)Nc3ncnn32)c(C)c1 (centres undefined)	-3.2%	-13.5%	-2.9	-5.2
COc1ccccc1CNC(=O)CSc1ccccc1	0.8%	-0.9%	18.7*	49.8*
COc1ccccc1OCc1cc(C(=O)N2CCN(C)C(c3ccccc3)C2)no1 (centres undefined)	-11.0%	/	58.7*	80.9*
O=C(Nc1cccc(C(F)(F)F)c1)C1CCCN(c2ncccn2)C1 (centres undefined)	-17.5%	-39.0%	-2.5	5.9
Cc1ccc(OC(=O)COc2ccccc2)c(-n2nc3ccccc3n2)c1	7.3%	1.0%	41.1*	94.3*
SMILES	SARS PLpro yeast	NS1 function inh	CHX counter	Shiga inhibitor
Nc1cc(Cl)ccc1C(=O)OCC(=O)N1CCOCC1	-1.3%	-4.2%	21.2*	25.2
COc1cccc(C(=O)Nc2ccc(C(=O)c3ccccc3)cc2)c1	-7.4%	-25.3%	35.7*	/
Cc1cnc(C(=O)Nc2nc(-c3ccccc3)cs2)cn1	9.7%	-2.8%	-1.6	4.1
Cc1ccc(S(=O)(=O)N2CCCC2C(=O)NCc2ccccc2F)cc1 (centres undefined)	5.5%	16.1%	-1.5	-11.5
FC(F)Oc1ccc(NC(=S)NCc2ccccc2)cc1Cl	-9.4%	-65.4%	1.0	-21.6
CC1Cc2cc(/C(O)=C3/C(=O)C(=O)N(CCCn4ccnc4)C3c3ccco3)ccc2O1 (centres undefined)	6.6%	-0.2%	33.2*	113.5*
CSc1nc(N)c(NC(=O)c2ccc(Br)o2)c(=O)[nH]1	-0.1%	3.1%	0.3	0.9
CCCNC(=O)COC(=O)/C=C/c1ccc2c(c1)OCO2	19.9%	-17.2%	3.5	38.9
CC(=O)N1N=C(c2ccc(Br)cc2)CC1c1cn(C)c2ccccc12 (centres undefined)	-40.7%	-3.0%	0.6	2.1
O=C(CCCOc1ccccc1)N1CCN(S(=O)(=O)c2ccccc2)CC1	13.3%	/	/	/
COc1ccc(S(=O)(=O)Nc2ccc(-n3cnnn3)cc2)cc1[N+](=O)[O-]	-3.3%	/	/	/
CC(=O)c1c(C)[nH]c(C(=O)CN2CCN(S(=O)(=O)c3ccccc3F)CC2)c1C	-0.9%	/	/	/
O=C1c2ccccc2NC(c2ccc(O)c(O)c2)N1c1ccccc1Cl (centres undefined)	1.7%	0.8%	26.9*	40.7*
O=C(O)c1ccc(NS(=O)(=O)c2ccc(Cl)c(Cl)c2)cc1O	2.6%	7.0%	-2.4	-11.8
Nc1c2c(nc3sc4c(c13)CCCC4)CCCCC2	-1.8%	-6.0%	70.8*	129.7*
CN(C)c1cccc(C(=O)Nc2cccc(S(=O)(=O)NC3=NCCC3)c2)c1	18.2%	16.4%	32.9*	69.7*
CC(=O)Nc1ccc(NC(=S)NC(=O)C2CCCC2)cc1	2.8%	8.7%	13.9	-13.0
Cn1c(CCNC(=O)c2ccco2)nc2cc(NC(=O)C3CCCCC3)ccc21	37.5%	-4.2%	11.9*	36.6*
C=CCNC(=O)c1nc2ccccc2s1	1.9%	1.3%	50.9*	118.4*
C=CC[C@H](CC(=O)NCCO)C(=O)N[C@@H](COC(=O)[C@H](CC=C)CC(=O)OC(C)(C)C)Cc1ccccc1	0.1%	/	/	/
COc1ccc(-n2c(SC3CCOC3=O)nc3ccccc3c2=O)cc1Cl (centres undefined)	2.4%	/	-2.3	-9.9
O=C(COc1ccc(Cl)cc1[N+](=O)[O-])NC1CCCCC1	-0.4%	-5.4%	23.8*	71.2*
CCOC(=O)c1sc(NC(=O)c2ccc(CC)s2)nc1C	-0.2%	-1.2%	40.0*	105.4*
O=C(CSc1nc(C2CC2)nc2c1cnn2-c1ccccc1)Nc1c[nH]c(=O)[nH]c1=O	-0.5%	/	12.1	-5.7
O=C(Nc1nnc(Cc2c[nH]c3ccccc23)s1)c1ccc(Cl)cc1Cl	-0.4%	23.9%	17.1*	34.7*
SMILES	SARS PLpro yeast	NS1 function inh	CHX counter	Shiga inhibitor
COc1ccccc1CN=C1Nc2ccccc2CS1	0.7%	/	29.9*	81.8*
CC1(C)CC(NC(=O)C23CCC(C)(C2Br)C3(C)C)CC(C)(C)N1 (centres undefined)	0.6%	6.0%	-1.2	14.8
O=C(C[n+]1ccc(C(=O)N/N=C/c2ccc(OCc3ccccc3)cc2)cc1)c1ccccc1	-5.9%	-124.2%	53.7*	61.7*
COc1ccc(NC2=NC(C)(C)CS2)cc1	0.0%	2.1%	28.0*	70.1*
Cn1c(CCNC(=O)c2ccccc2)nc2cc(NC(=O)c3ccco3)ccc21	5.7%	-11.6%	18.0	82.3
COc1ccc2nc(-c3ccco3)c(-c3ccco3)nc2c1	4.0%	-4.0%	53.9*	55.8
Cc1ccc(C(=O)Nc2ccc(C(=O)N3CCCCC3)cc2)cc1	0.0%	-3.2%	26.6*	25.0
COc1ccc(Nc2cc(C)c3ccccc3n2)cc1	-1.6%	/	41.5*	103.3*
C[C@@H]1CN([C@H](C)CO)C(=O)c2cccc(NC(=O)Nc3ccc(F)cc3)c2O[C@H]1CN(C)C(=O)Nc1ccc(C(F)(F)F)cc1	4.9%	/	/	/

Compound activity deposited in PubChem by National Center for Advancing Translational Sciences (NCATS).
